Screens (PubChem BioAssay)
FBW7 act = human FBW7 E3 ligase activation, primary screen | Q969H0 | AlphaScreen FBW7–phospho-cyclin E peptide binding, activator screen | normalized activity (activation), % at 26.1 µM | 0.13% of 650,000 active; in the data active = normalized activity above about 1.9%;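 note: purified mutant Fbw7 with reduced substrate affinity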
GPR151 ag = activates the human receptor GPR151. activation, % at 11.2 µM. 1% of 650,000 active. PathHunter beta-arrestin GPR151 cells, luminescence. AID 1508602; in the data active = activation above about 4.9%;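 note: 0% = median of compound wells and 100% = cells with positive control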
MITF inh = blocks human microphthalmia-associated transcription factor; O75030; AlphaScreen MITF homodimerization, bead proximity signal; inhibition, % at 2.6 µM; 0.91% of 650,000 active; AID 1259374; in the data active = inhibition above about 50%;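 note: 0% = vehicle wells with protein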
TEAD-YAP inh = TEAD-YAP interaction inhibition; HEK-TIYL cells, TEAD-Gal4/YAP UAS-luciferase luminescence; inhibition, % at 9.12 µM; 1.4% of 640,000 active; in the data active = inhibition above about 32%;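 note: 0% = median of test compound wells and 100% = reference inhibitor wells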
MITF confirm = human MITF inhibition, confirmation. shares compounds with MITF inh. AlphaScreen MITF homodimerization, biotin/His-MITF beads. inhibition, % at 2.6 µM. 16% of 4,700 active. AID 1259372;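 active = inhibition above a cutoff derived from the DMSO control wells, cut at about 28% in these data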;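 note: 0% = MITF dimer wells with DMSO only; inhibitors lower the bead chemiluminescence by keeping MITF from dimerizing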
AlphaScreen DR = AlphaScreen optical interference, dose response counter-screen. 6% of 480 active. shares compounds with MITF inh. IC50, µM. AlphaScreen optical interference counterscreen, cell-free. AID 1259373; call rule not given here
AS interf ctr = optically interferes with AlphaScreen signal; shares compounds with MITF inh; LysRS AlphaScreen counterscreen, signal interference, triplicate; inhibition, % at 2.6 µM; 7.6% of 4,700 active; AID 1259376;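 active = inhibition above a cutoff derived from the DMSO control wells, cut at about 30% in these data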
Active calls of the source: *; / = no result shown; ! = a repeat was not active. Shown are actives, neighbours in structure and some others; about 3.4% of the full set was active somewhere.

SMILES	FBW7 act	GPR151 ag	MITF inh	TEAD-YAP inh	MITF confirm	AS interf ctr	others
Nc1ccc(C(=O)N/N=C/c2c(Cl)cccc2Cl)cc1	0	1	-7	-19	/	/
O=C(Nc1nc2ccccc2[nH]1)c1cccc(Br)c1	0	-2	8	-27	/	/
O=C(Nc1ccc2oc(-c3ccc(F)cc3Cl)nc2c1)c1ccc(F)cc1	0	-1	9	-2	/	/
CC(C)(CC(=O)NCc1ccccc1Cl)CC1=NS(=O)(=O)c2ccccc2N1	0	4	0	16	/	/
CC(C)CC(=O)N1CCN(c2ccc(-c3ccccn3)nn2)CC1	-2	-3	125*	-5	114*	101*
Cn1c(-c2ccc(F)cc2)cnc1NCc1ccc(F)cc1	0	0	53*	8	-3	0
Nc1ccc(C(=O)O)c(O)c1	0	0	88*!	5	72*	-16	AlphaScreen DR=>6.5
COc1ccc(CCNc2cc(N3CCN(S(=O)(=O)c4ccc(OC)c(OC)c4)CC3)ccc2[N+](=O)[O-])cc1OC	0	0	2	-6	/	/
Cc1nc(Nc2nc(-c3ccccc3)cc(=O)[nH]2)nc2ccccc12	0	0	4	7	/	/
O=C(Nc1ccc(F)c([N+](=O)[O-])c1)c1ccc(-c2cccc(Cl)c2)o1	0	-1	19	20	/	/
Cc1nc2c(c(=O)[nH]1)CN(C(=O)C1(c3ccc(Cl)cc3)CCC1)CC2	0	2	5	-4	/	/
CC(C)NC(=O)N1CCC(c2nnc(C(C)C)o2)CC1	0	-1	-9	-4	/	/
COc1cc(CNCc2ccccc2C(F)(F)F)cc(OC)c1OC	0	2	65*	-1	-7	5
O=S(=O)(O)c1cc(S(=O)(=O)O)c2cc(O)c(S(=O)(=O)O)cc2c1	-1	-1	60*	7	67*	14	AlphaScreen DR=>6.5
O=C1OC(c2ccc(Cl)cc2Cl)=N/C1=C\c1ccc([N+](=O)[O-])o1	0	0	56*	-1	51*	2	AlphaScreen DR=>6.1
COc1ccc(C(=O)N2CCN(Cc3ccc4c(c3)OCO4)CC2)cc1	0	0	55*	-3	4	14
CCOC(=O)C1CCN(Cc2cn[nH]c2-c2ccccc2)CC1	0	-1	55*	-2	-14	11
O=C(NNC(=O)C1CCCCC1)c1ccccn1	-2	0	2	-7	/	/
CCNC(=O)[C@@H]1C[C@@H](NC2CCN(C)CC2)CN1Cc1ccc2ccccc2c1	0	0	-4	0	/	/
COc1ccc(C(=O)NCC23CCC4CC(CC(C4)C2)C3)cc1	0	0	2	1	/	/
CC1(C)C2CCC1(C)C(NCC(O)COc1ccc(C#N)cc1)C2 (stereo not given)	0	-1	77*	5	-18	-4
COc1cc(CN2CCN(c3ccccn3)CC2)ccc1O	0	-2	54*	1	-3	2
COc1ccc(NC(=O)c2ccc(C)cc2Cl)c(OC)c1	0	0	-3	-57	/	/
CCCn1cc(S(=O)(=O)c2ccc(OCC)cc2)c(=O)c2cc(OC)c(OC)cc21	0	2	7	-7	/	/
CCc1ccccc1NC(=O)CN(C)C(=O)CN(C)Cc1ccccc1OC	0	0	81*	-6	16	15
SMILES	FBW7 act	GPR151 ag	MITF inh	TEAD-YAP inh	MITF confirm	AS interf ctr	others
O=C(Nc1cc(C(F)(F)F)ccc1Cl)c1cc([N+](=O)[O-])ccc1Cl	0	0	-6	-3	/	/
CCn1c2ccccc2c2cc(CN(C)CCc3ccccn3)ccc21	0	-1	74*	-5	4	22
O=c1[nH]c(N/N=C/c2ccc(O)cc2)nnc1Cc1ccccc1	0	0	18	0	/	/
O=C1c2ccc([N+](=O)[O-])cc2C(=O)N1c1ccc(O)cc1	0	2	-5	7	/	/
O=C(/C=C/c1ccccc1)Nc1cc(C(=O)NCCSCc2ccccc2)ccc1N1CC2CC(C1)c1cccc(=O)n1C2 (stereo not given)	0	-1	-2	-3	/	/
CCCCCCNc1nc(Nc2ccc([N+](=O)[O-])cc2)nc(N2CCOCC2)n1	0	1	2	4	/	/
CC(=O)N(NC(=O)C(O)(c1ccc(C)cc1)c1ccc(C)cc1)C(c1ccc(C)cc1)c1ccccc1F (stereo not given)	0	2	4	-5	/	/
O=C1c2ccccc2C(=O)N1c1ccc(S(=O)(=O)NCCCO)c2ccccc12	0	2	4	3	/	/
